{"source": "PubChem BioAssay (NCI)", "note": "The panel holds about 83,000 compounds, 20% with a hit somewhere; the sample as a whole holds those more often.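 Note: values are percent growth. 100 is the growth of untreated cells, values between 100 and 0 indicate rising inhibition; between -100 and 0 indicates cell death.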 A number with no mark means an inactive call. Calls of active or inactive are those of the source. How the source made its calls: active means growth percent below 10; inactive means the rest."}
{"tested_on": "HL-60(TB) leukemia", "assay": "NCI-60 one-dose screen, 48 h (100 = growth as untreated, 0 = no growth, -100 = all killed)", "details": "10 µM unless noted"}
{"smiles": "CC(=O)Nc1ccccc1-c1n[nH]c(=O)[nH]c1=O", "growth": "109%"}
{"smiles": "Cc1[nH]n(-c2cccc(Cl)c2)c(=O)c1/C=C1\\C=c2ccccc2=CC1=O", "growth": "104%"}
{"smiles": "O=S(=O)(NCCNc1nccc(-c2c(-c3cccc(F)c3)nc3sccn23)n1)c1ccc(Cl)cc1", "growth": "95.9%"}
{"smiles": "C=C(C)[C@@H]1CC[C@]2(C(=O)OCCOCCOCC[P+](c3ccccc3)(c3ccccc3)c3ccccc3)CC[C@]3(C)[C@H](CC[C@@H]4[C@@]5(C)CC[C@H](OC(=O)C(Cl)Cl)C(C)(C)[C@@H]5CC[C@]43C)[C@@H]12", "growth": "-47.8% (active)"}
{"smiles": "CC(C)[N+]1(C)C2CC[C@@H]1CC(OC(=O)C(CO)c1ccccc1)C2", "note": "(stereo partly specified)", "growth": "107%"}
{"smiles": "C=CCn1c(CN2CCN(c3cc4c(cc3F)c(=O)c(C(=O)O)cn4C3CC3)CC2)n[nH]c1=S", "growth": "90.1%"}
{"smiles": "CC(CN1CCCCC1)C(=O)c1ccccc1", "note": "(stereo unspecified)", "growth": "103%"}
{"smiles": "Cc1ccc2nc(CN(CCN(Cc3nc4ccc(C)cc4[nH]3)Cc3nc4ccc(C)cc4[nH]3)Cc3nc4ccc(C)cc4[nH]3)[nH]c2c1", "growth": "-67.7% (active)"}
{"smiles": "Cc1nc(Nc2ccc(NC(=S)Nc3ccccc3)cc2)nc2nc(Nc3ccc(S(=O)(=O)O)cc3)[nH]c(=O)c12", "growth": "132%"}
{"smiles": "Cc1c(CN2CCN(C(=O)[C@H](C)O)CC2)sc2c(N3CCOCC3)nc(-c3cnc(N)nc3)nc12", "growth": "-7.28% (active)"}
{"smiles": "Cc1[nH]c(C(=O)Nc2ccc(C(N)=O)cc2OC(C)C)c(Cl)c1Cl", "growth": "97.1%"}
{"smiles": "Cc1ccc(C(=O)N/N=C/c2cccc(Oc3ccccc3)c2)cn1", "growth": "9.21% (active)"}
{"smiles": "O=C(Nc1ccncc1)C(=O)c1cn(S(=O)(=O)c2ccc(Cl)cc2)c2ccccc12", "growth": "18.3%"}
{"smiles": "Cc1nc([P+](c2ccccc2)(c2ccccc2)c2ccccc2)c(N2CCCCC2)o1", "growth": "-2.68% (active)"}
{"smiles": "O=C(Nc1cnc(Nc2ccc(N3CCOCC3)nc2)nc1Oc1ccc(C(F)(F)F)cc1)c1ccncc1", "growth": "98.6%"}
{"smiles": "Cc1nc(Nc2nc3ccccc3o2)nc(-c2cccc([N+](=O)[O-])c2)c1C(=O)Nc1ccc(F)c(Cl)c1", "growth": "-22.1% (active)"}
{"smiles": "Cc1cc(C(=O)Nc2cc(Oc3ccc4nc(NC(=O)C5CC5)cn4n3)ccc2C)n(C)n1", "growth": "7.21% (active)"}
{"smiles": "CC1Cc2c(Cl)ncnc2N(C)c2ccccc21", "note": "(stereo unspecified)", "growth": "11.8%"}
{"smiles": "CN1CCN(c2cnc(C(=O)Nc3cc(F)cc4cccnc34)cn2)CC1", "growth": "6.72% (active)"}
{"smiles": "CCCCc1n(Cc2ccc3ccccc3n2)cc[n+]1Cc1ccc2ccccc2n1", "growth": "-44.7% (active)"}
{"smiles": "NS(=O)(=O)c1ccc(-n2nc(-c3ccc(Cl)cc3)c3ccccc3c2=O)cc1", "growth": "95.2%"}
{"smiles": "N#Cc1ccc(O)c(C2=NCC(c3ccc(-c4ccccc4)cc3)O2)c1", "note": "(stereo unspecified)", "growth": "-17.3% (active)"}
{"smiles": "CCCCCCCCCCN1CCC(N2CCCCC2)CC1", "growth": "-57.7% (active)"}
{"smiles": "Nc1ccc(N=Nc2ccccc2)cc1[N+](=O)[O-]", "growth": "97.1%"}
{"smiles": "O=C1C(=O)/C(=C/c2ccccc2)CCCCCC/C1=C/c1ccccc1", "growth": "46.6%"}
{"smiles": "CCOC(=O)c1c(C)nc2c(c1N)CC(=O)N2Cc1cc(OC)c(OC)c(OC)c1", "growth": "18.8%"}
{"smiles": "COc1ccc(CCn2cncc2-c2c[nH]c3ccccc23)cc1", "growth": "93.5%"}
{"smiles": "CCCOC(=O)c1ccc2c(c1)[N+](=O)C(C(=O)c1ccccc1)=C(C(F)(F)F)[N+]2=O", "growth": "-71.6% (active)"}
{"smiles": "Nc1cccc(-c2nc3sccn3c2-c2ccnc(NCCCNS(=O)(=O)c3ccc(C(F)(F)F)cc3)n2)c1", "growth": "-18.5% (active)"}
{"smiles": "Cc1ccc(-c2cc(-c3ccccc3)n(-c3ccccc3)n2)cc1", "growth": "98.5%"}
{"smiles": "COc1ccccc1S(=O)(=O)Nc1ccc2c3c(cc(CCC(=O)NCCCCNc4cccc5c4C(=O)N(C4CCC(=O)NC4=O)C5=O)cc13)C(=O)N2C", "note": "(stereo unspecified)", "growth": "-1.81% (active)"}
{"smiles": "O=c1oc2ccc(F)cc2c(=O)n1-c1ccc(Cl)cc1F", "growth": "-45.3% (active)"}
{"smiles": "COc1ccc(-c2nc3ncccn3c2/C=C/C(=O)c2cc(OC)c(OC)c(OC)c2)cc1", "growth": "1.2% (active)"}
{"smiles": "CCN1C(=O)N(CC)C2C1NN=c1s/c(=C\\c3ccccn3)c(=O)n12", "note": "(stereo unspecified)", "growth": "-22.5% (active)"}
{"smiles": "c1ccc(-c2nc(N3CCNCC3)c3oc(-c4ccccc4)nc3n2)cc1", "growth": "-46.5% (active)"}
{"smiles": "Cn1c(C(N)=O)cc2c1-c1nc(Nc3ccccc3)ncc1CCC2", "growth": "40.6%"}
